# From PubChem BioAssay
# Calls of active or inactive are those of the source. Unless noted, the rule behind the calls is not given here.
# How the values were obtained:
# [1] = sensitizers of A549 cells to miR-34 induction, primary screen, imaging, A549 dox-inducible miR-34, nuclei and caspase counts (AID 1347080;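 active = compounds whose cell count with miR-34 switched on is under 0.7 times the count with it off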); settings: A549 miR-34 inducible, Hoechst nuclei count, 48 h
# [2] = phospholipid biosynthesis inhibitors in animal cells, primary screen, cell-based, LOPAC library, screen 4 (AID 1347384); settings: phospholipid biosynthesis inhibition screen, at 10 µM
# [3] = viability rescue of complex I mutant cybrids, primary screen, cell-based, galactose medium, ATP luminescence (AID 1645843;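 active = z-score of at least 1.8 in each of two replicates, scored against plate mean and spread of sample wells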;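 note: positive z means more ATP and so rescue of galactose-driven cybrid death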); settings: complex I mutant cybrid cells, 72 h, stronger effect = higher value
# [4] = tested on: Hepatitis C virus NS3 helicase; assay: HCV NS3 helicase inhibitors, primary screen, biochemical, fluorescence polarization, LOPAC1280 library (AID 687035; in the data active = inhibition above about 37%); settings: Purified HCV NS3 helicase, Cy5-dT15 ssDNA binding fluorescence polarization; stronger effect = higher value; concentration not given here
# [5] = Cy5 fluorescence quenching or enhancement artefacts, artefact control for HCV NS3 helicase inhibitor project, biochemical, LOPAC1280 (AID 687037); settings: Cy5-DNA-NS3h complex fluorescence interference counterscreen
# [6] = survival rescue of mitochondrial mutant cells in low glucose, primary screen, MELAS cybrids, Rieske KO mouse fibroblasts, CellTiter-Glo (AID 1508586;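 active = mean z-score across replicates of 1.96 or higher in either the MELAS or the Rieske mutant cell line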;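 note: z relative to plate mean and SD of compound and empty wells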)
# [7] = hESC survival regulators, cell-based (AID 493140); settings: human embryonic stem cell survival screen; stronger effect = higher value;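 note: cells exposed to compounds for four days before counting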
# [8] = inhibitors of Cryptococcus chitosan production, flow cytometry, Cibacron Brilliant Red staining (AID 1347148); settings: Cryptococcus neoformans chitosan, stronger effect = lower value; at 10 µM unless noted;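 note: compound exposure lasted three days at 37 degrees C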
# [9] = circadian clock period modulators, cell-based, LOPAC library, luminescence reporter (AID 2774); settings: circadian reporter cells, at 7 µM, actives lie on both sides;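 note: values are relative to mean of DMSO wells on each plate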
# [10] = liver-stage malaria parasite growth inhibition, primary screen, cell-based, HepG2, luciferase luminescence, HepG2 viability (AID 624349; in the data active = parasite load remaining mostly below about 12%, no sharp cut-off; inactive = mostly above about 10%;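 note: 100% = mean of DMSO negative control wells on the same plate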); settings: P. berghei liver stage in HepG2, luciferase luminescence, concentration not given here; parasite load remaining: stronger effect = lower value; viability: measured here: HepG2 viability without parasites
# [11] = modifiers of HSF1 nuclear foci, imaging, Selleck Cancer Library (AID 1347162; in the data active = plate-normalised HSF1 focus index below about 0.46); settings: human cells, at 10 µM; SSMD: measured here: HSF1 foci SSMD mean; cell count: measured here: cell number; plate-normalised HSF1 focus index: stronger effect = lower value
# [12] = biological target: NAD(+) hydrolase SARM1 (Homo sapiens) (UniProt Q6SZW1); assay: SARM1 TIR NADase inhibitors, cell lysate, NAD-Glo luminescence (AID 1508614;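 active = compound whose remaining NAD level is above about 45 nM, limit read from the data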;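 note: higher remaining NAD means stronger inhibition of SARM1 NADase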); settings: SAM-TIR HEK293T lysate NADase, at 1 µM, stronger effect = higher value
# [13] = stronger effect = lower value, cell number ratio, induced over uninduced
# [14] = measured here: relative caspase fold change +Dox/-Dox
# [15] = measured here: total cells with miR-34 induction, stronger effect = lower value
# [16] = measured here: total cells without miR-34 induction
# [17] = MELAS cybrid survival, CellTiter-Glo 48 h, stronger effect = higher value
# [18] = Rieske KO mouse fibroblast survival, CellTiter-Glo 72 h
# Chain of NAD(+) hydrolase SARM1 (Homo sapiens) (Q6SZW1 whole entry, looked up): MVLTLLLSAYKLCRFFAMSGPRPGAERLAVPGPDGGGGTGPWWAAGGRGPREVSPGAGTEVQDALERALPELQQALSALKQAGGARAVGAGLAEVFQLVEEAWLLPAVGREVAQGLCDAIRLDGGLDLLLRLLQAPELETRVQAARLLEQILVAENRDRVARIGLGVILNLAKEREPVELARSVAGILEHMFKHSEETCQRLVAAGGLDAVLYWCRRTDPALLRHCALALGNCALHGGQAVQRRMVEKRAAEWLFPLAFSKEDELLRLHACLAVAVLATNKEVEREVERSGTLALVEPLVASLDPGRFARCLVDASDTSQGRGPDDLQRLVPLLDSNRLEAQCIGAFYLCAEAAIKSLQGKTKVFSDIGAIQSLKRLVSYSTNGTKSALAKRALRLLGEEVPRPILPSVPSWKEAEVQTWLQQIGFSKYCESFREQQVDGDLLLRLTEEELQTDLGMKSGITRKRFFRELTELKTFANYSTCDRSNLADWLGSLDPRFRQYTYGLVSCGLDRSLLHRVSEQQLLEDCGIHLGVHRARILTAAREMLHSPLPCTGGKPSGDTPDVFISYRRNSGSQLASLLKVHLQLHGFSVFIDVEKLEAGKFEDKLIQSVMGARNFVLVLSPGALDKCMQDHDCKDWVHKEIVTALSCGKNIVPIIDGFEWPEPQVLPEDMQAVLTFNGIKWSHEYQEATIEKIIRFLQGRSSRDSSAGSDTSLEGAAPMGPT
smiles,measurement,setting,value
CS(=O)(=O)c1ccc(-n2nc(C(F)(F)F)cc2-c2ccc(F)cc2)cc1,fold change,[1]; [13],1.12 (inactive)
same,fold change,[1]; [14],0.872
same,cell count,[1]; [15],9270
same,cell count,[1]; [16],8270
same,outcome,[2],inactive
same,z-score,[3],0.62 (inactive)
O=C1Nc2ccc(I)cc2C1=Cc1cc(Br)c(O)c(Br)c1,inhibition,[4],-1% (inactive)
same,fluorescence ratio (interference),[5],1 (inactive)
same,fold change,[1]; [13],1.04 (inactive)
same,fold change,[1]; [14],0.568
same,cell count,[1]; [15],7930
same,cell count,[1]; [16],7600
same,outcome,[2],inactive
same,z-score,[6]; [17],-0.141 (inactive)
same,z-score,[6]; [18],-0.283
COc1ccc(/C=C/c2nc(NCCCN(C)C)c3ccccc3n2)cc1,fold change,[1]; [13],1.02 (inactive)
same,fold change,[1]; [14],1.21
same,cell count,[1]; [15],1330
same,cell count,[1]; [16],1300
same,outcome,[2],inactive
same,z-score,[3],-1.21 (inactive)
O=Cc1c2[nH]c3ccccc3c2cc2[nH]c3ccccc3c12,survival,[7],124 (inactive)
same,fold change,[1]; [13],0.873 (inactive)
same,fold change,[1]; [14],1.33
same,cell count,[1]; [15],4820
same,cell count,[1]; [16],5520
same,fold fluorescence,[8],4.2 (inactive)
CC/C=C\C/C=C\C/C=C\CCCCCCCCCCCC(=O)O,survival,[7],81.8 (inactive)
same,fold change,[1]; [13],0.989 (inactive)
same,fold change,[1]; [14],0.936
same,cell count,[1]; [15],5970
same,cell count,[1]; [16],6030
same,fold fluorescence,[8],4.89 (inactive)
COc1ccc(C(=O)/C(Cc2cc(OC)c(OC)c(OC)c2)=C(\C(=O)O)c2ccc3c(c2)OCO3)cc1,fold change,[1]; [13],1.31 (inactive)
same,fold change,[1]; [14],1.24
same,cell count,[1]; [15],3900
same,cell count,[1]; [16],2980
same,outcome,[2],inactive
same,z-score,[3],-1.33 (inactive)
Nc1ncnc2c1c(-c1ccc(Oc3ccccc3)cc1)cn2C1CCCC1,period change,[9],0.07 h (inactive)
same,parasite load remaining,[10],28.7% (inactive)
same,viability,[10],78.8%
same,inhibition,[4],2% (inactive)
same,fluorescence ratio (interference),[5],1 (inactive)
same,fold change,[1]; [13],1.28 (inactive)
same,fold change,[1]; [14],0.999
same,cell count,[1]; [15],4440
same,cell count,[1]; [16],3470
same,SSMD,[11],-0.154
same,cell count,[11],6750
same,plate-normalised HSF1 focus index,[11],0.99 (inactive)
same,outcome,[2],inactive
same,z-score,[3],-1.02 (inactive)
N#C/C(=C\c1cc(Cl)cc(Cl)c1)c1cccnc1,survival,[7],87.3 (inactive)
same,fold change,[1]; [13],1.04 (inactive)
same,fold change,[1]; [14],0.973
same,cell count,[1]; [15],1950
same,cell count,[1]; [16],1890
same,fold fluorescence,[8],4 [at 181.7 µM] (inactive)
Cc1oc(S(=O)(=O)N2CCCCC2)cc1NC(=O)Nc1ccccc1,fold change,[1]; [13],0.9 (inactive)
same,fold change,[1]; [14],1.24
same,cell count,[1]; [15],5590
same,cell count,[1]; [16],6210
same,SSMD,[11],2.84
same,cell count,[11],6950
same,plate-normalised HSF1 focus index,[11],1.17 (inactive)
CO/N=C(\C(=O)N[C@@H]1C(=O)N2C(C(=O)O)=C(COC(C)=O)CS[C@H]12)c1csc(N)n1,parasite load remaining,[10],16.7% (inactive)
same,viability,[10],71.5%
same,fold change,[1]; [13],0.894 (inactive)
same,fold change,[1]; [14],1.17
same,cell count,[1]; [15],9420
same,cell count,[1]; [16],10500
same,outcome,[2],inactive
same,z-score,[6]; [17],0.329 (inactive)
same,z-score,[6]; [18],0.781
same,z-score,[3],-0.18 (inactive)
CN(C)CC(O)Cn1c2ccc(Br)cc2c2cc(Br)ccc21 (stereo not drawn),fold change,[1]; [13],0.735 (inactive)
same,fold change,[1]; [14],1.58
same,cell count,[1]; [15],200
same,cell count,[1]; [16],272
same,outcome,[2],inactive
Brc1cc2c(cc1[C@H]1Nc3ccccc3[C@H]3C=CC[C@H]31)OCO2,fold change,[1]; [13],1.18 (inactive)
same,fold change,[1]; [14],1.55
same,cell count,[1]; [15],6800
same,cell count,[1]; [16],5750
same,outcome,[2],inactive
same,z-score,[3],-0.59 (inactive)
C[C@@H](NCCc1ccc(O)cc1)[C@@H](O)c1ccc(O)cc1,period change,[9],0.07 h (inactive)
same,inhibition,[4],0% (inactive)
same,fluorescence ratio (interference),[5],0.9 (inactive)
same,fold change,[1]; [13],0.982 (inactive)
same,fold change,[1]; [14],1.22
same,cell count,[1]; [15],10600
same,cell count,[1]; [16],10800
same,outcome,[2],inactive
same,remaining NAD,[12],10 nM (inactive)
same,z-score,[3],0.51 (inactive)
CCOC(=O)[C@H](CCc1ccccc1)N[C@@H](C)C(=O)N1[C@H](C(=O)O)C[C@H]2CCCC[C@@H]21,inhibition,[4],-4% (inactive)
same,fluorescence ratio (interference),[5],1 (inactive)
same,fold change,[1]; [13],1.13 (inactive)
same,fold change,[1]; [14],0.831
same,cell count,[1]; [15],11100
same,cell count,[1]; [16],9850
same,outcome,[2],inactive
same,remaining NAD,[12],10 nM (inactive)
same,z-score,[3],0.51 (inactive)
CCCCC/C=C\C\C=C/C=C/C=C/[C@@H](SCC(NC(C)=O)C(=O)O)[C@@H](O)CCCC(=O)O (stereo partly drawn),survival,[7],136 (inactive)
same,fold change,[1]; [13],0.952 (inactive)
same,fold change,[1]; [14],1.06
same,cell count,[1]; [15],5780
same,cell count,[1]; [16],6080
same,fold fluorescence,[8],4.05 [at 1 µM] (inactive)
O=C(CCSCc1ccco1)NNC(=O)N1Cc2ccccc2Oc2ccc(Cl)cc21,fold change,[1]; [13],0.969 (inactive)
same,fold change,[1]; [14],0.669
same,cell count,[1]; [15],7850
same,cell count,[1]; [16],8100
same,outcome,[2],inactive
same,z-score,[3],1.58 (inactive)
O=c1[nH]cnc2c1CN=N2,parasite load remaining,[10],22.2% (inactive)
same,viability,[10],60.5%
same,fold change,[1]; [13],0.891 (inactive)
same,fold change,[1]; [14],1.16
same,cell count,[1]; [15],9860
same,cell count,[1]; [16],11100
same,outcome,[2],inactive
same,z-score,[6]; [17],0.591 (inactive)
same,z-score,[6]; [18],0.624
same,z-score,[3],0.315 (inactive)
O=C1c2ccccc2C(=O)c2c(NCCc3ccc(O)cc3)ccc(NCCc3ccc(O)cc3)c21,inhibition,[4],13% (inactive)
same,fluorescence ratio (interference),[5],1.1 (inactive)
same,fold change,[1]; [13],1.15 (inactive)
same,fold change,[1]; [14],1.12
same,cell count,[1]; [15],4510
same,cell count,[1]; [16],3920
same,SSMD,[11],0.452
same,cell count,[11],6780
same,plate-normalised HSF1 focus index,[11],1.04 (inactive)
same,outcome,[2],active
same,z-score,[3],-0.96 (inactive)
CC(C)COC(=O)OCN1C(=O)CN(CCN2CC(=O)N(COC(=O)OCC(C)C)C(=O)C2)CC1=O,period change,[9],-0.045 h (inactive)
same,inhibition,[4],1% (inactive)
same,fluorescence ratio (interference),[5],1 (inactive)
same,fold change,[1]; [13],0.995 (inactive)
same,fold change,[1]; [14],1.59
same,cell count,[1]; [15],8180
same,cell count,[1]; [16],8220
same,outcome,[2],inactive
same,z-score,[3],0.435 (inactive)
